# From the supplement of paper PMC10127200
# Where a name gives a salt, the structure may show the parent alone.
# Experiments:
# Assay in all cases: Euclidean distance of Cell Painting phenotypic profile (signed KS, 77 features) to DMSO centroid (dimensionless distance); 5 or 10 uM (library dependent); higher = stronger phenotypic change vs DMSO (phenoactivity)
# Settings in all cases: 48 h
# 786-O = system: 786-O
# How it was run: (§1)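 Library compounds were applied at 10 or 5 uM, depending on the library, with 0.1% DMSO final, for 48 h to five cancer lines and a healthy fibroblast line. After staining, cells were imaged confocally at 20X across 9 fields per well, and Harmony extracted 77 features, each scored as a signed Kolmogorov-Smirnov statistic against vehicle wells on the same plate. Phenoactivity is the Euclidean distance between each profile and the median vehicle profile, with profiles first plate-position corrected, correlation-weighted and averaged over replicates at the top dose.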
# A549 = system: A549
# How it was run: as §1
# DU145 = system: DU145
# How it was run: as §1
# FB = system: FB
# How it was run: as §1
# HEPG2 = system: HEPG2
# How it was run: as §1
# OVCAR4 = system: OVCAR4
# How it was run: as §1
SMILES,Euclidean distance (786-O),Euclidean distance (A549),Euclidean distance (DU145),Euclidean distance (FB),Euclidean distance (HEPG2),Euclidean distance (OVCAR4)
O=C(NC[C@H]1CN(c2ccc(N3CCOCC3=O)cc2)C(=O)O1)c1ccc(Cl)s1 [Rivaroxaban],1.33,1.15,0.946,0.949,0.52,1.51
COc1ccc2cc([C@H](C)C(=O)O)ccc2c1 [Naproxen],0.797,0.78,1.05,0.816,1.13,1.28
CC(=O)c1cc([N+](=O)[O-])c(Sc2cccc(Cl)c2Cl)s1,0.465,0.706,0.528,0.668,0.869,1.26
O=C(O)CCc1ccc(NCc2cccc(Oc3ccccc3)c2)cc1,1.31,1.43,1.69,1.47,1.25,1.53
OC[C@H]1O[C@@H](O[C@@H]2[C@@H](CO)OC(O)(CO)[C@H]2O)[C@H](O)[C@@H](O)[C@H]1O (mixture of isomers) [Lactulose],1.29,0.822,0.75,0.999,1.43,1.7
COc1ccnc(C[S+]([O-])c2nc3cc(-n4cccc4)ccc3[nH]2)c1C (stereo unspecified) [Ilaprazole],1.22,1.57,1.17,1.23,0.928,1.27
COC(=O)N[C@H](C(=O)N1CCC[C@H]1c1nc(-c2ccc3c(c2)O[C@@H](c2ccccc2)n2c-3cc3cc(-c4c[nH]c([C@@H]5CCCN5C(=O)[C@@H](NC(=O)OC)C(C)C)n4)ccc32)c[nH]1)C(C)C [Elbasvir],2.17,1.94,1.26,1.97,1.04,1.58
O=c1cc(-c2cccc3c2Sc2ccccc2S3)oc(N2CCOCC2)c1,0.999,0.525,0.839,1.33,1.72,1.14
O=C(CCCCCCNC(=O)c1cnc(N(c2ccccc2)c2ccccc2)nc1)NO [Ricolinostat (ACY-1215)],1.87,1.63,1.29,3.31,2.26,2.18
CC(Cc1ccc(O)c(O)c1)C(C)Cc1ccc(O)c(O)c1 (stereo unspecified) [Nordihydroguaiaretic acid (NDGA)],1.19,0.902,1.27,1.54,1.06,0.861
CN(C)C/C=C/C(=O)Nc1cc2c(Nc3ccc(F)c(Cl)c3)ncnc2cc1O[C@H]1CCOC1 [Afatinib (BIBW2992) Dimaleate],4.65,3.63,5.93,5.45,4.62,4.49
CO[C@H]1/C=C/O[C@@]2(C)Oc3c(C)c(O)c4c(O)c(c(/C=N/N5CCN(C)CC5)c(O)c4c3C2=O)NC(=O)/C(C)=C\C=C\[C@H](C)[C@H](O)[C@@H](C)[C@@H](O)[C@@H](C)[C@H](OC(C)=O)[C@@H]1C [Rifampin],1.56,0.64,1.44,1.36,2.28,1.14
COc1cccc2c1C(=O)c1c(O)c3c(c(O)c1C2=O)C[C@@](O)(C(C)=O)C[C@@H]3O[C@H]1C[C@H](N)[C@H](O)[C@H](C)O1 [Daunorubicin HCl],5.05,5.5,5.6,4.91,4.88,5.41
OC[C@H]1O[C@@H](Oc2cc(O)cc(/C=C/c3ccc(O)cc3)c2)[C@H](O)[C@@H](O)[C@@H]1O [Polydatin],1.21,2.03,1.22,0.978,0.886,1.3
O=C(N/N=C/c1ccc([N+](=O)[O-])o1)c1ccc(O)cc1 [Nifuroxazide],1.64,1.52,0.846,1.33,2.82,1.2
COc1ccc(-c2cc(=O)c3c(OC)c(OC)c(OC)c(OC)c3o2)cc1 [Tangeretin],0.981,1.05,1.17,0.742,0.656,1.06
O=C1NCCc2[nH]c(-c3ccncc3)cc21,3.08,0.97,1.24,3.06,2.81,3.15
CCCc1nc2c(C)cc(-c3nc4ccccc4n3C)cc2n1Cc1ccc(-c2ccccc2C(=O)O)cc1 [Telmisartan],1.83,0.747,1.03,1.03,1.95,1.02
CCN(CC)CCOc1ccc2c(c1)C(=O)c1cc(OCCN(CC)CC)ccc1-2 [Tilorone dihydrochloride],2.8,3.87,2.37,5.04,4.45,3.1
Cc1c(Cl)cccc1Nc1ccccc1C(=O)O [Tolfenamic Acid],1.28,0.83,0.762,0.742,0.5,1.19
C=C1/C(=C\C=C2/CCC[C@]3(C)[C@@H]([C@H](C)CCCC(C)C)CC[C@@H]23)C[C@@H](O)C[C@@H]1O [Alfacalcidol],2.68,1.49,6.28,1.73,0.811,1.5
